# According to PubChem BioAssay (NCATS):
# Records with an inconclusive call do not appear. A call without a number means that no potency is given here. Calls of active or inactive are those of the source. Calls come from the whole dose curve; as a rule, active = well fitted cell-killing curve with a large enough effect; inconclusive = small, poorly fitted or top-dose-only effect; inactive = flat fitted curve, though single readings scatter.
# Assay: Cell Viability - LYMP2-014 (AID 983);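 note: cells exposed to compound for 24 h at 37 °C; nearly all actives have a fitted effect of over 50% in size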
# Conditions: LYMP2-014 lymphoblastoid cells, viability qHTS; series mostly up to 92.2 µM
# Excerpt: NIH Chemical Genomics Center [NCGC]
# NIH Molecular Libraries Screening Centers Network [MLSCN]
# National Institutes of Environmental Health Sciences [NIEHS]
# National Toxicology Program [NTP]
# We have developed a 1536-well cell-based assay for quantitative high throughput screening (qHTS) against a number of cell lines to determine in vitro cytotoxicity of small molecules. This particular assay uses a human lymphoblastoid cell line (LYMP2-014) purchased from Coriell Institute for Medical Research.
# NCGC Assay Protocol Summary:
# The CellTiter-Glo luminescent cell viability assay (Promega) is a homogeneous method to measure the number of viable cells in culture. The end point readout of this assay is based on quantitation of intracellular ATP, an indicator of metabolic activity, using the luciferase reaction. Luciferase catalyzes the oxidation of beetle Luciferin to oxyluciferin and light in the presence of ATP. The luminescent signal is proportional to amount of ATP present.
# Using the CellTiter-Glo luminescent cell viability assay, the amount of cellular ATP was measured in the lymphoblastoid cell line with complete culture medium following compound treatment for 24 hours. The assay was performed in opaque white Kalypsys 1536-well plates. In the screen, tetraoctylammonium bromide was used as positive control. Library compounds were measured for their ability to cause acute toxicity in the cell line, as reflected by a decrease in intracellular ATP levels, in a concentration-dependent manner. […] AC50 values were determined from concentration-response data modeled with the standard Hill equation.
# qHTS protocol for CellTiter Glo lymphoblastoid cellular assay
# [Step] [Parameter] [Value] [Description]
# 1. Reagent; 5 uL; 2500 lymphoblastoid cells/well
# 2. Time; 5 hr; 37 C incubation
# 4. Controls; 23 nL; Tetraoctylammonium bromide 6.4pM to 92 uM
# 5. Time; 24 hr; 37 C incubation
# 6. Reagent; 5 uL; CellTiter Glo reagent
# 7. Time; 30 min; Room Temperature
# 8. Detection; Luminescence; Viewlux plate reader
# Keywords: cell viability, cytotoxicity, lymphoblastoid cell line, luminescence, NTPHTS, NTPHTS_NCGC, NIEHS, DSSTox, MLSMR, MLSCN, NIH Roadmap, qHTS, NCGC
row,SMILES,Potency
1,Cl/C=C/CCl,inactive
2,OCCCCO,inactive
3,CSSC,inactive
4,N#CCCCCC#N,inactive
5,N#CC(O)c1ccccc1 (stereo not given),inactive
6,CC(C)(C)c1ccccc1O,inactive
7,CCCCCc1cc(O)cc(O)c1,inactive
8,O=S(=O)(O)F,inactive
9,CNC(=O)O/N=C/C(C)(C)S(C)=O (stereo not given),inactive
10,ClCc1ccccc1,inactive
11,ClCC(Cl)CCl,inactive
12,CC(C)(Cl)Cl,inactive
13,Clc1ccc(Cl)c(Cl)c1,inactive
14,CC(=O)CCC(C)=O,inactive
15,Nc1ccc(-c2ccccc2)cc1,inactive
16,Cc1coc2c1CCC(C)C2 (stereo not given),inactive
17,N#CCCC#N,inactive
18,Nc1cccc2ccccc12,inactive
19,CCCCCC[N+](=O)[O-],inactive
20,Nc1ccc(Cc2ccc(N)cc2)cc1,inactive

row,SMILES,Potency
1,O=P(OCCCl)(OCCCl)OCCCl,inactive
2,O=C(Cc1ccccc1)OCc1ccccc1,inactive
3,FC(Cl)(Cl)Cl,inactive
4,O=C(O)CBr,inactive
5,ClCC(Cl)Cl,inactive
6,O=C(O)C(Br)CBr (stereo not given),inactive
7,Nc1c(Cl)cc([N+](=O)[O-])cc1Cl,inactive
8,O=[N+]([O-])c1ccc(Cl)c(Cl)c1Cl,inactive
9,Oc1cccc(Cl)c1,inactive
10,COC(=O)Nc1nc2ccccc2[nH]1,inactive
11,ClC(Cl)(Cl)C(Cl)(Cl)Cl,inactive
12,C/C=C/C=O,inactive
13,ClP(Cl)(Cl)(Cl)Cl,inactive
14,Oc1ccc(Cl)c(Cl)c1Cl,inactive
15,O=[N+]([O-])c1cccc(CCl)c1,inactive
16,ClCc1ccccn1,inactive
17,Cc1cc(-c2cc(C)c(N)c(C)c2)cc(C)c1N,inactive
18,C=CCOCC1CO1 (stereo not given),inactive
19,C=C(C)CCl,inactive
20,Oc1ccc(Cl)c(Cl)c1,inactive
